According to the supplement of paper PMC3334620:
Over roughly 33,000 sequences, “E-score (-0.5 to 0.5)” has its median near -0.041; the highest 2% begin near 0.37. The full list was thinned out, with the highest values kept by preference.

These sequences were tested against T1, Ecm22 (UniProt Q05958) (assay: PBM E-score (8-mer binding enrichment) (E-score (-0.5 to 0.5)); higher = stronger / more preferred TF binding). Conditions: protein concentration: 200 nM; construct: GST-full length.
T1 sequence: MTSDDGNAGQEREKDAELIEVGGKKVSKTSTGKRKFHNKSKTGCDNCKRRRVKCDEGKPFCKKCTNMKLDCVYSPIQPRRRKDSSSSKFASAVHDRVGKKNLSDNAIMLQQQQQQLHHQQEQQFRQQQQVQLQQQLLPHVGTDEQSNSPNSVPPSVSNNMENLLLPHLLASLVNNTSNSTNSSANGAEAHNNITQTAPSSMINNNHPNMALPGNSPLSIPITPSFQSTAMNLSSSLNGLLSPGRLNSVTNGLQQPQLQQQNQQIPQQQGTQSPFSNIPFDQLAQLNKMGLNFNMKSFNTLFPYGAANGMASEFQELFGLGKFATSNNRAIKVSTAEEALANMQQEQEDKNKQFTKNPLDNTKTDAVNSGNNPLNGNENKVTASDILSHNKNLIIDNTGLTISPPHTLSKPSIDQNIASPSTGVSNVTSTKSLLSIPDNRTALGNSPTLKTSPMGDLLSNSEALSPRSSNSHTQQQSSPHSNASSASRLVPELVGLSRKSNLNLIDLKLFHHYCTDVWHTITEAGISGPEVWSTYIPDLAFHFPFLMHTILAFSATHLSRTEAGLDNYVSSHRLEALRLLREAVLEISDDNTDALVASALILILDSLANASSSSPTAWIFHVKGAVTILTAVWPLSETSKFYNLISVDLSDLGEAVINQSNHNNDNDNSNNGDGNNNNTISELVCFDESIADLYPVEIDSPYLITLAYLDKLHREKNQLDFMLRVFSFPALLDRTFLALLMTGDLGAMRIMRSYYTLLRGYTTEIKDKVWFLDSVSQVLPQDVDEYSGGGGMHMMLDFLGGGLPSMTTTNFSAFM
How it was run: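 Detection of bound protein used fluorescent anti-GST, with scans normalised by masliner. The proteins were GST-tagged yeast transcription factors applied at about 100-200 nM to universal all-10-mer Agilent arrays made double-stranded by primer extension. Each ungapped eight-base word, pooled with its reverse complement, was scored with an E-score from the Universal PBM Analysis Suite.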

Row | Sequence | PBM E-score
1 | CGTATATC | 0.439
2 | ACTCGTCT | 0.172
3 | AATGAGTC | -0.0397
4 | AGTACCGC | 0.148
5 | GGTAAACA | 0.129
6 | ACGAGGGC | 0.374
7 | AAAGAGTT | -0.264
8 | AACGTATT | 0.229
9 | ACGATGCT | 0.283
10 | TGCGTACA | 0.283
11 | CAAACGTA | 0.186
12 | TACTGACA | 0.0366
13 | CCGACGTA | 0.208
14 | CTAGTTAA | -0.153
15 | GGCTCCTA | -0.159
16 | ATTCGTTC | 0.432
17 | CCGAACCA | -0.0831
18 | CCTACAGC | -0.318
19 | AACAACTT | -0.092
20 | ACGACAGG | 0.339
21 | CTGTTCCA | -0.186
22 | GTCGTTCA | 0.448
23 | GAAACAAA | -0.0214
24 | GAAACGGC | 0.2
25 | TGCGTAAA | 0.228

Row | Sequence | PBM E-score
26 | CACGTTAC | -0.046
27 | GCGAGGCC | 0.251
28 | CTGTACAA | -0.0518
29 | CCGACGCA | 0.00712
30 | AAAGATTG | -0.286
31 | ACTCACGG | 0.034
32 | TCGTTCAA | 0.448
33 | CGTTTAAG | 0.429
34 | AAACGATG | 0.439
35 | AAGCTTGT | 0.0175
36 | TCCAATCA | -0.115
37 | CCTATAGC | -0.248
38 | ATGCACCG | -0.0745
39 | CGCCAGTC | 0.014
40 | GAAGAAGC | -0.234
41 | GCAAACGC | 0.0881
42 | ACCTAGAG | -0.00033
43 | GAACGACA | 0.456
44 | AGTTCTTG | -0.0776
45 | AAATAGCT | -0.0997
46 | GCTTCCGA | 0.0694
47 | ATCTGCAC | -0.117
48 | ATGTACGG | 0.365
49 | ACCTCGTA | 0.463
50 | GACGATGC | -0.0114

Row | Sequence | PBM E-score
51 | CCTCGTGA | 0.201
52 | CGGTCGTC | -0.0294
53 | CAGGAACC | -0.171
54 | CTAACGAG | 0.331
55 | GACGAAGA | 0.0867
56 | GCGAGGAC | 0.0393
57 | GAGTACAA | 0.0511
58 | ACACGAAG | 0.249
59 | AGCGTACG | 0.351
60 | CCACTCGC | 0.184
61 | ACCATAGC | -0.261
62 | ATACGAAA | 0.463
63 | CATGAAAA | 0.00915
64 | CATCGTTC | 0.428
65 | AGTCCAAA | -0.108
66 | ATACGTAA | 0.278
67 | GGATCCCC | -0.0315
68 | ACGACGGA | 0.388
69 | GGTTCGGA | -0.1
70 | CTCGCAGA | 0.0487
71 | GTACGCGA | 0.327
72 | ACTATACT | 0.144
73 | AGACTTAT | -0.104
74 | AGCTCGTG | 0.182
75 | ACGTAGCA | 0.0433

Row | Sequence | PBM E-score
76 | AACGGCCT | 0.225
77 | CGTACCAG | 0.397
78 | GTATCGAC | 0.165
79 | AACGTACA | 0.204
80 | CACGTACA | 0.216
81 | AAACGTAT | 0.319
82 | CTACGGAG | -0.0418
83 | CGTAAAAA | 0.404
84 | CGGGTTAC | 0.231
85 | TACGACAA | 0.455
86 | AAACGGCC | 0.29
87 | ACCCGTAT | 0.391
88 | AAAGCCTG | -0.228
89 | ATTCTAAA | 0.095
90 | GTTACACA | -0.0371
91 | AAGGAACG | 0.458
92 | CCACGAGA | -0.117
93 | AAGTACGA | 0.448
94 | TAGTCTAA | -0.04
95 | GCTCGTGA | 0.171
96 | GGCCTCCC | -0.0791
97 | ACCGATTG | 0.115
98 | ATGAACGA | 0.453
99 | GGCGTACA | 0.16
100 | CACGAGTC | -0.0272

Row | Sequence | PBM E-score
101 | ACTTCGTC | 0.00917
102 | CGTTCCCC | 0.428
103 | GCCGTGCA | -0.305
104 | CCTTGGCG | -0.159
105 | CGGACCCG | 0.21
106 | AGTATAGC | 0.0261
107 | GCCTGGCA | -0.318
108 | GTGGCAAA | -0.187
109 | AGACATTG | -0.268
110 | GCAAACGA | 0.433
111 | GTGTACTA | 0.207
112 | CGGGAACG | 0.456
113 | CAGGGCAA | -0.227
114 | GTCCGAGA | 0.253
115 | ACGACGAG | 0.38
116 | AGCCTTAA | -0.0857
117 | GTTCGTAA | 0.427
118 | CGATTCGC | 0.221
119 | CATCGTCA | -0.0402
120 | AACGACTT | 0.336
121 | CGGCAACC | -0.082
122 | GACGTCTA | -0.23
123 | AGTGTACG | 0.389
124 | AGACGGTG | -0.132
125 | CACCCGCG | -0.0941

Row | Sequence | PBM E-score
126 | GCTCGTAA | 0.451
127 | AGGGACAC | -0.0536
128 | GCTCAGGA | -0.107
129 | GACAGGCA | -0.0606
130 | AGACGACT | 0.065
131 | AGTTCCTA | 0.102
132 | CGTAGTAG | 0.109
133 | CGCGGCAC | 0.0802
134 | CACAGTTC | -0.0557
135 | CCGAGGCA | 0.0444
136 | AATCGCCC | -0.0815
137 | CGAGTACC | 0.21
138 | ACAAACGC | 0.174
139 | GACGCAAA | 0.114
140 | CAAACGAA | 0.438
141 | CCTCCTTA | 0.032
142 | GACGAGCA | 0.0907
143 | ATACGAGG | 0.488
144 | CATCGTAG | 0.261
145 | ATTACTTC | -0.0783
146 | AAACGTGG | 0.133
147 | GCGAACTA | 0.114
148 | AAATCGTA | 0.393
149 | AACGGAGA | 0.18
150 | TAGTCCGA | 0.123

Row | Sequence | PBM E-score
151 | CGAAGCAG | 0.147
152 | GACGAGTA | 0.117
153 | ATTCAAGG | -0.157
154 | CAAAGCCA | -0.0435
155 | TAAACGTA | 0.38
156 | AATTTCTC | 0.0237
157 | TAGTGGCA | -0.179
158 | TGTACAAA | -0.0698
159 | ACGAACAA | 0.38
160 | CACGACGA | 0.108
161 | AAACGATC | 0.423
162 | TGGGACCA | -0.27
163 | AGTCGTAT | 0.46
164 | ACAGTTCC | -0.0566
165 | AGAGTCAG | -0.111
166 | ACCGAATA | 0.18
167 | CGGACGTA | 0.205
168 | CGTACACC | 0.37
169 | CGTTCATC | 0.354
170 | ACGAGGCG | 0.431
171 | TGAATTAA | 0.099
172 | ATTACGTG | -0.0556
